PubChem BioAssay AID1159580 (chemical genetic matrix, 2015)
The campaign covered roughly 5,500 compounds. About 2,000 (36%) were called active. Inconclusive results (about 18%) are left out. No stated cut-off is given here; in the data, active means normalized growth mostly below about 0.91 (no sharp cut-off); inconclusive means no clear call, values can overlap the other calls; inactive means mostly above about 0.92. The list shows a part of the results.

Assay: chemical genetic growth profiling, strain panel (AID 1159580);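 further: tested at 20 µM; growth read once vehicle control cultures reached saturation at 30 °C; 1 = growth at the plate median or of vehicle wells; lower values mean less growth of the strain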
Conditions: growth OD
[1] = S. cerevisiae deletion strains, locus YAL013W, strain DEP1, active compounds read low
[2] = S. cerevisiae deletion strains, locus YBR229C, strain ROT2, active compounds read low
[3] = S. cerevisiae deletion strains, locus YDL101C, strain DUN1, active compounds read low
[4] = S. cerevisiae deletion strains, locus YDL134C, strain PPH21, active compounds read low
[5] = S. cerevisiae deletion strains, locus YDR150W, strain NUM1, active compounds read low
[6] = S. cerevisiae deletion strains, locus YEL061C, strain CIN8, active compounds read low
[7] = S. cerevisiae deletion strains, locus YGR078C, strain PAC10, active compounds read low
[8] = S. cerevisiae deletion strains, locus YHR030C, strain SLT2, active compounds read low
[9] = S. cerevisiae deletion strains, locus YHR087W, strain rtc3, active compounds read low
[10] = S. cerevisiae deletion strains, locus YJL187C, strain SWE1, active compounds read low
[11] = S. cerevisiae deletion strains, locus YJR043C, strain POL32, active compounds read low
[12] = S. cerevisiae deletion strains, locus YJR075W, strain HOC1, active compounds read low
[13] = S. cerevisiae deletion strains, locus YLR039C, strain RIC1, active compounds read low
[14] = S. cerevisiae deletion strains, locus YLR058C, strain SHM2 (second series), active compounds read low
[15] = S. cerevisiae deletion strains, locus YLR085C, strain ARP6, active compounds read low
[16] = S. cerevisiae deletion strains, locus YLR262C, strain YPT6, active compounds read low
[17] = S. cerevisiae deletion strains, locus YML094W, strain GIM5, active compounds read low
[18] = S. cerevisiae deletion strains, locus YMR219W, strain ESC1, active compounds read low
[19] = S. cerevisiae deletion strains, locus YMR263W, strain SAP30, active compounds read low
[20] = S. cerevisiae deletion strains, locus YNL153C, strain GIM3, active compounds read low
[21] = S. cerevisiae deletion strains, locus YNL298W, strain CLA4 (second series), active compounds read low
[22] = S. cerevisiae deletion strains, locus YNL322C, strain KRE1, active compounds read low
[23] = S. cerevisiae deletion strains, locus YNR030W, strain Alg12, active compounds read low
[24] = S. cerevisiae deletion strains, locus YOL006C, strain TOP1, active compounds read low
[25] = S. cerevisiae deletion strains, locus YPL055C, strain LGE1, active compounds read low
[26] = S. cerevisiae deletion strains, locus YPL241C, strain CIN2, active compounds read low
[27] = S. cerevisiae deletion strains, locus YPR135W, strain CTF4, active compounds read low
[28] = S. cerevisiae strains, strain wild type, active compounds read low
[29] = S. cerevisiae deletion strains, locus YGR229C, strain SMI1, active compounds read low
[30] = S. cerevisiae deletion strains, locus YKL190W, strain CNB1, active compounds read low
[31] = S. cerevisiae deletion strains, locus YMR307W, strain GAS1, active compounds read low
[32] = S. cerevisiae deletion strains, locus YNL128W, strain TEP1, active compounds read low

Measured: normalized growth

CCOC(=O)c1sc(SC(C)C)c2c1CCCC2=O
active: [4] 0.82 | [6] 0.795 | [8] 0.53 | [10] 0.851 | [13] 0.785 | [15] 0.646 | [21] 0.835 | [23] 0.884 | [26] 0.801
inactive: [1] 0.979 | [2] 0.969 | [3] 0.973 | [5] 1.06 | [7] 0.982 | [9] 0.978 | [11] 1.02 | [12] 0.93 | [14] 0.974 | [16] 0.864 | [17] 0.911 | [18] 0.969 | [19] 1.03 | [20] 0.978 | [22] 0.97 | [24] 0.738 | [25] 1.04 | [27] 0.762 | [28] 0.951

CCOC(=O)c1sc(S(C)(=O)=O)c2c1CCCC2O (stereo unspecified)
inactive: [1] 1.02 | [2] 1 | [3] 0.995 | [4] 1.01 | [5] 0.95 | [6] 1.02 | [7] 1 | [29] 1 | [8] 1.03 | [9] 0.995 | [11] 0.98 | [12] 1.01 | [30] 1 | [13] 1.05 | [14] 1.01 | [15] 1.08 | [16] 1.04 | [17] 1.03 | [18] 1.01 | [19] 1.04 | [31] 1.08 | [20] 1 | [21] 1.03 | [22] 1.02 | [23] 1.03 | [25] 0.952 | [26] 1.02 | [27] 1.05 | [28] 1.01

Cn1[nH]c(=O)cc1C(=O)NN
inactive: [1] 1 | [2] 1.02 | [3] 1 | [4] 0.996 | [5] 1.01 | [6] 1.03 | [7] 1 | [8] 1.11 | [9] 1 | [10] 0.998 | [11] 1.01 | [12] 0.992 | [13] 0.998 | [14] 0.985 | [15] 0.978 | [16] 1.11 | [17] 0.99 | [18] 1 | [19] 0.991 | [31] 0.899 | [32] 0.981 | [20] 1.05 | [21] 1.03 | [22] 0.995 | [23] 1.01 | [25] 0.995 | [26] 0.992 | [27] 1.12 | [28] 0.986

COC(=O)C1OC(=O)C2OC23C1(C)CCC1C2(C)C(OC(C)=O)CC(OC(C)=O)C(C)(C)C2CC(=O)C13C (stereo unspecified)
inactive: [1] 1.02 | S. cerevisiae deletion strains, locus YBR021W, strain FUR4, active compounds read low 0.914 | [2] 1 | S. cerevisiae deletion strains, locus YCL029C, strain bik1, active compounds read low 0.987 | S. cerevisiae deletion strains, locus YDL035C, strain GPR1, active compounds read low 1 | S. cerevisiae deletion strains, locus YDL074C, strain BRE1, active compounds read low 1.03 | [3] 0.997 | [4] 0.998 | S. cerevisiae deletion strains, locus YDL185W, strain tfp1, active compounds read low 0.962 | S. cerevisiae deletion strains, locus YDL192W, strain arf1, active compounds read low 0.988 | S. cerevisiae deletion strains, locus YDR101C, strain arx1, active compounds read low 0.999 | [5] 0.969 | S. cerevisiae deletion strains, locus YDR162C, strain NBP2, active compounds read low 1.01 | S. cerevisiae deletion strains, locus YDR318W, strain mcm21, active compounds read low 0.988 | S. cerevisiae deletion strains, locus YDR388W, active compounds read low 1 | S. cerevisiae deletion strains, locus YDR502C, strain sam2, active compounds read low 0.996 | [6] 1 | S. cerevisiae deletion strains, locus YER110C, active compounds read low 0.985 | S. cerevisiae deletion strains, locus YER155C, strain BEM2, active compounds read low 0.929 | S. cerevisiae deletion strains, locus YER167W, strain BCK2, active compounds read low 0.984 | S. cerevisiae deletion strains, locus YGL078C, strain dbp3, active compounds read low 0.979 | S. cerevisiae deletion strains, locus YGL086W, strain mad1, active compounds read low 0.982 | S. cerevisiae deletion strains, locus YGL248W, strain PDE1, active compounds read low 0.983 | [7] 1 | S. cerevisiae deletion strains, locus YGR135W, strain pre9, active compounds read low 0.997 | [29] 1 | S. cerevisiae deletion strains, locus YGR252W, strain gcn5, active compounds read low 1.01 | [8] 0.997 | S. cerevisiae deletion strains, locus YHR079C, strain IRE1 (second series), active compounds read low 0.998 | S. cerevisiae deletion strains, locus YHR094C, strain hxt1, active compounds read low 0.972 | S. cerevisiae deletion strains, locus YHR129C, strain ARP1, active compounds read low 1 | S. cerevisiae deletion strains, locus YHR200W, strain rpn10, active compounds read low 0.985 | S. cerevisiae deletion strains, locus YIL066C, strain RNR3, active compounds read low 1 | S. cerevisiae deletion strains, locus YIL073C, strain SPO22, active compounds read low 0.883 | S. cerevisiae deletion strains, locus YIL125W, strain kgd1, active compounds read low 1 | S. cerevisiae deletion strains, locus YIR030C, strain dcg1, active compounds read low 0.998 | S. cerevisiae deletion strains, locus YJL095W, strain BCK1, active compounds read low 1.05 | S. cerevisiae deletion strains, locus YJL134W, strain LCB3, active compounds read low 0.994 | S. cerevisiae deletion strains, locus YJL168C, strain set2, active compounds read low 1 | S. cerevisiae deletion strains, locus YJL187C, strain SWE1 (second series), active compounds read low 0.996 | [11] 0.984 | [12] 1.01 | S. cerevisiae deletion strains, locus YKL009W, strain mrt4, active compounds read low 0.967 | S. cerevisiae deletion strains, locus YKL068W, active compounds read low 0.983 | S. cerevisiae deletion strains, locus YKL085W, strain MDH1 (second series), active compounds read low 0.984 | S. cerevisiae deletion strains, locus YKL085W, strain MDH1, active compounds read low 0.984 | [30] 1 | S. cerevisiae deletion strains, locus YKR001C, strain vps1, active compounds read low 0.983 | [13] 0.963 | S. cerevisiae deletion strains, locus YLR058C, strain SHM2, active compounds read low 1 | S. cerevisiae deletion strains, locus YLR102C, strain apc9, active compounds read low 0.996 | [16] 0.966 | S. cerevisiae deletion strains, locus YLR268W, strain sec22, active compounds read low 0.996 | S. cerevisiae deletion strains, locus YLR330W, strain CHS5, active compounds read low 0.995 | S. cerevisiae deletion strains, locus YLR342W, strain FKS1 (second series), active compounds read low 0.985 | S. cerevisiae deletion strains, locus YLR371W, strain rom2, active compounds read low 0.981 | S. cerevisiae deletion strains, locus YLR418C, strain cdc73, active compounds read low 1.05 | S. cerevisiae deletion strains, locus YML016C, strain PPZ1, active compounds read low 0.997 | S. cerevisiae deletion strains, locus YML032C, strain rad52, active compounds read low 0.977 | S. cerevisiae deletion strains, locus YML124C, strain tub3, active compounds read low 0.992 | S. cerevisiae deletion strains, locus YMR078C, strain ctf18, active compounds read low 0.992 | S. cerevisiae deletion strains, locus YMR223W, strain ubp8, active compounds read low 0.974 | [19] 0.994 | [31] 1 | S. cerevisiae deletion strains, locus YNL067W, strain RPL9B, active compounds read low 0.994 | [32] 1.02 | [20] 1 | S. cerevisiae deletion strains, locus YNL233W, strain BNI4, active compounds read low 1.01 | S. cerevisiae deletion strains, locus YNL250W, strain rad50, active compounds read low 0.987 | S. cerevisiae deletion strains, locus YNL271C, strain bni1, active compounds read low 0.995 | S. cerevisiae deletion strains, locus YNL298W, strain CLA4, active compounds read low 0.985 | S. cerevisiae deletion strains, locus YNL307C, strain MCK1, active compounds read low 0.988 | [22] 1.01 | S. cerevisiae deletion strains, locus YNR052C, strain pop2, active compounds read low 0.986 | [24] 1.04 | S. cerevisiae deletion strains, locus YOL012C, strain htz1 0.841 | S. cerevisiae deletion strains, locus YOL147C, strain pex11, active compounds read low 0.99 | S. cerevisiae deletion strains, locus YOR061W, strain CKA2, active compounds read low 1 | S. cerevisiae deletion strains, locus YOR069W, strain VPS5, active compounds read low 0.996 | S. cerevisiae deletion strains, locus YOR136W, strain idh2, active compounds read low 0.985 | S. cerevisiae deletion strains, locus YOR144C, strain elg1, active compounds read low 0.993 | S. cerevisiae deletion strains, locus YOR184W, strain ser1, active compounds read low 0.966 | S. cerevisiae deletion strains, locus YOR316C, strain cot1, active compounds read low 0.987 | [25] 1 | [26] 0.998 | S. cerevisiae deletion strains, locus YPR119W, strain clb2, active compounds read low 0.996 | S. cerevisiae deletion strains, locus YPR141C, strain kar3, active compounds read low 0.975 | S. cerevisiae deletion strains, locus YPR163C, strain tif3, active compounds read low 0.991 | S. cerevisiae deletion strains, locus YPR167C, strain met16, active compounds read low 0.995 | S. cerevisiae deletion strains, strain wtn01, active compounds read low 0.997 | [28] 0.983

CCN(CC)C(=O)N[C@H]1C=C2c3cccc4[nH]cc(c34)C[C@H]2N(C)C1
inactive: [1] 1.01 | S. cerevisiae deletion strains, locus YAL040C, strain CLN3, active compounds read low 0.999 | S. cerevisiae deletion strains, locus YCL061C, strain MRC1 (second series), active compounds read low 1.01 | S. cerevisiae deletion strains, locus YDR363W, strain ESC2, active compounds read low 1.03 | S. cerevisiae deletion strains, locus YER002W, strain NOP16, active compounds read low 1.01 | [12] 1.02 | [31] 1.01 | S. cerevisiae deletion strains, locus YNL175C, strain NOP13, active compounds read low 0.996 | S. cerevisiae deletion strains, locus YNL197C, strain WHI3, active compounds read low 1.01 | S. cerevisiae deletion strains, locus YNL224C, strain SQS1, active compounds read low 1.02 | [22] 1.01 | S. cerevisiae deletion strains, locus YOR083W, strain WHI5 (second series), active compounds read low 0.999 | [25] 0.998 | [26] 1
